# Compounds with a hit are over-represented: about 3.6% of the library has one in this group of screens.
# Pf apPOL inh = Pf-apPOL DNA polymerase inhibition; Recombinant Pf-apPOL, molecular beacon fluorescence, 1.5 h; inhibition, % at 10 µM; 210,000 tested, 0.25% active
# mHTT-CaM PPI inh = mHTT-calmodulin interaction abrogation; P42858; AID 1671202; 190,000 tested, 3.6% active; inhibition, % at 15 µM; AlphaScreen His-mHTT/GST-CaM binding, luminescence
# Numbers stand for hits; – = inactive; · = no result given; ! = not active in a repeat. Rule as the data show it: active = inhibition above about 50%; inactive = the rest.
SMILES,Pf apPOL inh,mHTT-CaM PPI inh
CCN1CCN(c2cc(-c3nc(-c4ccccc4)no3)c3ccccc3n2)CC1,–,65.7
CN(C)C(=O)c1cccc2c1NC(c1ccc(Cl)cc1Cl)C1CC=CC21 (stereo not drawn),–,–
CC(C)c1ccc(C(=O)Nc2nnc3ccccn23)cc1,–,65
COc1ccc(-c2cccc([C@H]3[C@@H]4C=CCC[C@@]4(C)C(=O)N3Cc3ccccc3)c2)cc1,–,69.6
CN(Cc1ccccc1)Cc1cncc(-c2cc3ccccc3s2)c1,–,80
CS(=O)(=O)N(CC(=O)Nc1ccccc1F)c1cccc(Cl)c1Cl,–,–
CCCC1CCC2(CC1)CC[C@H]2OC(=O)Nc1cccc(C(F)(F)F)c1 (stereo partly drawn),–,–
O=C(NC(Nc1ccc([N+](=O)[O-])cc1)C(Cl)(Cl)Cl)c1ccc([N+](=O)[O-])cc1 (stereo not drawn),–,79.0
COc1ccc(CN2CCc3nc(N4CCN(c5ccccc5)CC4)ncc3C2)cc1,–,–
CCOc1ccc(C2=C/C(=C\c3ccc(Br)o3)C(=O)O2)cc1,–,98
Cn1cccc1CN1CCc2nc(N3CCCCC3)nc(Oc3ccccc3)c2C1,–,71
CS(=O)(=O)N(CC(=O)NC1CCCC1)c1ccc(I)cc1,–,–
Cc1cccc(C(=O)Nc2c3c(nn2-c2cccc(Cl)c2)CS(=O)(=O)C3)c1,–,–
COc1nc(Nc2cc(Cl)ccc2OC)nc(OC)n1,–,–
N#CC1=C(N)SC(N)=C(C#N)C1c1ccc(Cl)cc1,–,–
Cc1cccnc1NC(=O)C(C)Oc1cccc(Cl)c1 (stereo not drawn),–,–
COc1ccc(NC2=C(C)C(=O)CC2)cc1,–,–
COc1ccc(C2Nc3c(OC)ccc(Cl)c3C3C=CCC32)cc1[N+](=O)[O-] (stereo not drawn),–,62
CCCC(=O)N1CCCC1c1nc2cc(-c3ccc(F)c(F)c3)ccc2o1 (stereo not drawn),–,–
CC(=O)c1ccc(NC(=O)C2CCN(c3nccnc3Oc3ccccc3C)CC2)cc1,–,–
O=C1C2CC=CCC2C(=O)N1c1ccc(NC2CCCc3ccccc32)c([N+](=O)[O-])c1 (stereo not drawn),–,–
O=C1NN(c2ccc(Cl)c(Cl)c2)C(=O)/C1=C/c1ccc(-c2ccccc2C(=O)O)o1,–,51
O=C(CN1C(=O)C(c2ccccc2)=NC12CCCC2)Nc1cccc(Cl)c1,–,74
COC(=O)[C@H](CC(C)C)N(CCc1cn(Cc2ccccc2)nn1)S(=O)(=O)c1ccc(F)cc1Br,–,–
CC(C)(C)c1cc(Cl)c(O)c(N=Cc2cc3c(cc2[N+](=O)[O-])OCO3)c1,–,85
SMILES,Pf apPOL inh,mHTT-CaM PPI inh
CCn1c(C)c(CN2CCC(C(=O)N3CCC4(CC3)OCCO4)CC2)c2ccccc21,–,–
CCC(=O)NCC1CCCN(C(=O)Nc2ccc(C)cc2C)C1 (stereo not drawn),–,–
COc1cc(C2C(C#N)=C(N)Oc3c2c(C)nn3-c2cccc(Cl)c2)cc(OC)c1O (stereo not drawn),–,64
CCOc1ccc(C2CC(c3ccc(CC)cc3)Nc3nnnn32)cc1OC (stereo not drawn),–,–
CC1(C)C(C=C(Cl)Cl)C1C(=O)Nc1ccc(S(=O)(=O)Nc2ncccn2)cc1 (stereo not drawn),–,–
COc1ncccc1CN(C)C(=O)c1ccsc1,–,–
Cc1cc(OCc2nc(C(=O)NC(C)C)cs2)ccc1Cl,–,66.0
Cc1nnc(NC(=O)CSc2nnc(NC(=O)COc3ccccc3)s2)s1,–,–
Cc1ccc(C2=NC(=C(Cl)Cl)C(=O)N2)cc1,–,100.0
O=[N+]([O-])c1cc(S(=O)(=O)N2CCc3ccccc32)ccc1N1CCc2ccccc21,–,74
Cc1ccc(C(=O)CC(=O)c2ccccc2O)cc1,–,–
Cn1c(=O)n(Cc2ccccc2Cl)c2ccccc21,–,–
O=C1N=c2ccccc2=C1c1sc(Nc2cccc(O)c2)nc1O,–,60.6
CN(C)CCCN1c2ccccc2Sc2ccc(Cl)cc21,–,·
O=C(NCc1ccccn1)C(=O)Nc1cccc(C(F)(F)F)c1,–,–
COc1cccc(C=C2Oc3cc(OC(=O)C(C)C)ccc3C2=O)c1OC,–,–
O=C(Cc1ccc(F)cc1)N1CCOC(c2ccc(C(F)(F)F)cc2)C1 (stereo not drawn),–,–
CCCCN1C(=O)C(CC(=O)N2CCCC2)Sc2ncccc21 (stereo not drawn),–,–
O=C(NC(Nc1cccc([N+](=O)[O-])c1)C(Cl)(Cl)Cl)c1cccnc1 (stereo not drawn),–,–
COc1cc(O)c(C(CCN2CCN(c3ccccc3)CC2)c2ccc3c(c2)OCO3)c(OC)c1 (stereo not drawn),–,82
CCOc1cc(/C=c2\sc3nc4cc(C)c(C)cc4n3c2=O)ccc1OCC(N)=O,–,–
N#CC1=C(N)OC2=C(CC/C2=C\c2ccc(F)cc2)C1c1ccc(F)cc1 (stereo not drawn),–,77
Cc1ccc(-c2nnc(N3CCC(C(=O)NCCCN4CCCCC4)CC3)o2)cc1,–,–
CCN(CC)c1ccc(CN2CCN(C)CC2)cc1,–,67.9
COc1cc(-c2ccc(O)cc2)cc(=O)c2c(C)oc(C)c12,–,–
SMILES,Pf apPOL inh,mHTT-CaM PPI inh
Fc1ccc(-c2csc(Nc3ccc(Br)cc3)n2)cc1,–,98
CC(C)CNC(=O)c1cn2cc(-c3ccc(F)cc3)ccc2n1,–,–
CSc1ccccc1-c1nnc(NC(=O)CCOc2ccccc2)o1,–,–
COc1ccc(-c2nc3n(n2)C(c2ccccc2)C2=C(CCCC2=O)N3)cc1OC (stereo not drawn),–,59.9
CCN1c2cc(F)ccc2C(=O)NC12CCN(C(=O)c1ccc(C)cc1)CC2,–,–
COc1cccc(C2=NC(C(C)C)NC(c3cc(Br)ccc3O)C2)c1 (stereo not drawn),–,81.0
COc1ccc(C(=O)NCc2cccnc2-c2ccc(OC)cc2)cc1,–,–
O=C(NCc1ccccc1)Nc1cccc(-c2ccc(N3CCCC3)nn2)c1,–,84.6
COc1ccc(Cl)cc1NC(=O)N1CCn2cccc2C1Cc1ccccc1 (stereo not drawn),–,61.7
Cc1ccc(-c2ccc(/C=C/C(=O)c3ccco3)o2)cc1,–,–
CCCc1cc(C2CCCN2C(=O)Cn2nc(C(F)(F)F)cc2C)no1 (stereo not drawn),–,–
COCC(=O)NCc1cccnc1-c1ccccc1,–,–
c1ccc2c(-c3ccc(OCc4ccoc4)cc3)c(-c3ccsc3)sc2c1,–,–
O=C(CC(c1ccccc1)c1ccccc1)NCCn1nc(-c2ccco2)ccc1=O,–,69
CC(=O)c1cccc(N2COc3ccc(Cl)cc3C2)c1,–,–
COc1cccc(CNC(=O)c2ccc3c(c2)NC(=O)C2CCCCN32)c1 (stereo not drawn),–,–
CC(C)C(=O)NCCc1csc(C2CCCN(C(=O)c3ccsc3)C2)n1 (stereo not drawn),–,–
